From PubChem
A selection: hits, their analogues and other compounds. The true share with any hit is near 3.7%.
esBAF inh – Bmi1 luciferase reporter increase in mESCs, primary screen, esBAF inhibitor project, mouse ES cells, Bmi1 luciferase knock-in, single point. 24 h; 100% = twice the neutral-well signal. reporter increase, % at 12.5 µM. 350,000 tested, 2% active. AID 602393, 2012; in the data active = activation above about 40%; inconclusive = no clear call, values can overlap the other calls;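 note: 0% = median of the plate's neutral control wells and 100% = double that signal; a rise in the Bmi1 reporter signal indicates esBAF inhibition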
MITF act – activators of MITF-driven TRPM1 promoter reporter, primary screen, cell-based, SK-MEL-5, luciferase, single point. SK-MEL-5 TRPM1-promoter luciferase, 24 h; % of positive control, neutral wells = 0. 300,000 tested, 0.75% active. activation, % at 12.5 µM;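 active = mean activation of at least 80% with every replicate also reaching 80%; inconclusive = mean reaches 80% but some replicate falls short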;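 note: 0% = neutral control wells and 100% = parthenolide positive control wells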
MLL AF4-AF9 inh – inhibitors of AF4 peptide binding to AF9, primary screen, biochemical, AlphaScreen, biotin-AF4 peptide, FLAG-AF9, single point | inhibition, % at 10 µM | Protein AF-9 (Homo sapiens), P42568 | 350,000 tested, 0.47% active;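 active = every replicate reaching a set inhibition limit, whatever the replicate mean, cut at about 25% in these data; inconclusive = mean inhibition reaches that limit but some replicates miss it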;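 note: 0% = plate neutral control median and 100% = total signal loss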
Target sequence (P42568 whole entry, looked up): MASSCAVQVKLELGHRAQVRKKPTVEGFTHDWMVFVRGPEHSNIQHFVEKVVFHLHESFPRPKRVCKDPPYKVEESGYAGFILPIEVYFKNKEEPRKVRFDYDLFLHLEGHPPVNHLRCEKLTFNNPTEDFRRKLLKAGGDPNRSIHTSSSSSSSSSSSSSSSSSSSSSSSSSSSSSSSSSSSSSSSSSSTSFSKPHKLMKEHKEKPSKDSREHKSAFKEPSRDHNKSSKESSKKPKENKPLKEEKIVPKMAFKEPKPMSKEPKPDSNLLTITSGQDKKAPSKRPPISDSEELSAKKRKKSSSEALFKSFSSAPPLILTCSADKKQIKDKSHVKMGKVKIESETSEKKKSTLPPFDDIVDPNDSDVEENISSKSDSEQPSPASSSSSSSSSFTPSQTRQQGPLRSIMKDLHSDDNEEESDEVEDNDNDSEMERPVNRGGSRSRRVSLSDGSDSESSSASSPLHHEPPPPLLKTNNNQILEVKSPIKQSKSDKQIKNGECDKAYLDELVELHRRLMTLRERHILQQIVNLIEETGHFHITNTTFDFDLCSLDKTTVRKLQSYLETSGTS
Wnt act – Wnt/beta-catenin pathway activators, primary screen, cell-based, plate reader, single point; Wnt/beta-catenin reporter cell assay, activator; activation, % at 9.35 µM; 300,000 tested, 1.2% active; AID 743398, 2014; in the data active = activation above about 30%, passing the limit was not always enough; inconclusive = no clear call, values can overlap the other calls;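 note: 0% = neutral control wells and 100% = positive control wells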
rRNA inh HTS – reduced GFP signal of wild-type E. coli, primary screen, bacterial rRNA inhibitor project, GFP/RFP fluorescence, OD600, single point. E. coli WT GFP vs humanized-ribosome RFP mutants, 24 h; hits give low values; DMSO median 0, no signal -100. GFP signal change (wild-type ribosome), % (concentration not given with the values). 350,000 tested, 1.6% active;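 active = significant combined selectivity score with lowered wild-type GFP, culture density cut under 30%, mutant RFP and density less affected; inactive = any of these conditions unmet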
Active calls of the source: *; ? = inconclusive; . = no result given.

SMILES	esBAF inh	MITF act	MLL AF4-AF9 inh	Wnt act	rRNA inh HTS
COc1ccc(C2C3=C(CC(C)(C)CC3=O)Oc3ncn(CCO)c(=N)c32)cc1OC (configuration not stated)	2.6	-2.0	.	.	.
O=S(=O)(N/N=C1/CC(c2ccccc2)Oc2ccccc21)c1ccccc1 (configuration not stated)	.	-1.0	-4.1	-0.5	-12.5*
c1ccc(CN2CCN(C3CCCSc4ccccc43)CC2)cc1 (configuration not stated)	.	.	8.8	0.7	-30.5*
COc1ccc(NC(=O)Nc2ccccc2SC)cc1	28.3	34.9	-1.8	39.6*	4.5
Cc1cccc(-c2cc3nc(C)cc(C)n3n2)c1	65.9*	28.4	-3.3	-1.3	-0.3
Cc1ccc(NC(=O)c2cc(N(C)C)ccc2[P+](=O)O)cc1	45.0*	55.1	-1.6	12.8	9.0
COc1ccccc1C(=O)Cc1ccccc1	23.5	18.2	2.8	-3.5	4.2
CCOC(=O)CC1(NC(=O)c2cc(COc3ccc(F)c(F)c3)on2)CCCCC1	-4.5	-15.0	-10.7	-1.5	-1.8
COc1ccc2c3c(n(C)c2c1)[C@H](CO)NCC31CN(Cc2ccc(F)cc2)C1	.	.	35.6*	.	-0.2
CC(C)NC(=O)N(C)C[C@H]1Oc2cc(C#Cc3cccc(F)c3)ccc2S(=O)(=O)N([C@@H](C)CO)C[C@@H]1C	-2.7	.	0.8	.	-12.2
CC(=O)Nc1cccc(NC(=O)CCCC(=O)O)c1	-1.1	3.4	.	39.6*	.
Cc1nc(Oc2ccccc2)c2ccsc2n1	3.5	1.4	0.7	-0.6	3.6
O=C(Cc1ccc(Br)cc1)c1ccc(O)cc1O	59.6*	38.9	-1.4	?	.
C#CCOCCOCCOCCNc1nc(N2CCN(C(=O)[C@H](CCCN=C(N)N)n3cc(C(N)[C@@H](C)CC)nn3)CC2)nc(N2CCN(C(=O)[C@H](CCC(=O)O)n3cc([C@@H](N)CC(N)=O)nn3)CC2)n1 (some centres not stated)	1.6	-8.3	1.6	-1.3	6.9
COc1ccc(C(C#N)=C2C=C(Cl)C(=NO)C=C2Cl)cc1	.	.	3.9	-3.1	-18.6*
S=C(Nc1ccc(Cl)cc1Cl)N1CCCCC1	.	11.1	.	.	.
CCOc1cnc(-c2ccc(OC)cc2)o1	.	91.6*	.	.	.
CCCOc1c(Br)cc(C2C3=C(CCCC3=O)N(CC)C3=C2C(=O)CCC3)cc1OC	44.4*	3.7	-14.2	-4.3	-46.2
COCC(=O)Nc1ccc2c(c1)C(=O)N(C)C[C@H](OC)[C@H](C)CN(Cc1cccnc1)[C@@H](C)CO2	6.6	.	0.0	.	3.5
Clc1ccc(-c2nc(NCCCN3CCOCC3)c3ccccc3n2)cc1	.	.	.	15.1	-17.3*
O=C(Nc1ccc2c(c1)CN(C(=O)Nc1ccc(F)cc1)CC2)c1ccccn1	47.1*	.	2.8	-2.8	-20.8
C=CCN(c1ccccc1OC)S(=O)(=O)c1cccc(C(=O)OCC(=O)c2c(N)n(C)c(=O)n(C)c2=O)c1	29.2	-23.1	1.9	0.2	-18.6*
O=C(COc1ccc(Br)cc1)N1CCc2ccccc2C1	.	2.2	-0.8	-1.1	-25.5*
C[C@@H]1CN([C@@H](C)CO)C(=O)Cc2cc(NS(=O)(=O)c3ccc(F)cc3)ccc2O[C@@H]1CN(C)S(=O)(=O)c1ccccc1	2.3	.	-2.0	.	-3.5
Cc1ccc(S(=O)(=O)CNC(=S)c2ccc3ccccc3c2)cc1	-2.8	3.7	0.3	6.1	-24.4*
SMILES	esBAF inh	MITF act	MLL AF4-AF9 inh	Wnt act	rRNA inh HTS
N#Cc1ccc(Nc2nc(-c3ccc(O)cc3O)cs2)cc1C(F)(F)F	3.4	7.6	.	.	.
CCC(=O)N(C)C[C@@H]1Oc2cc(-c3ccccc3C)ccc2S(=O)(=O)N([C@H](C)CO)C[C@@H]1C	-1.7	.	-0.8	.	5.5
CCOc1ccc(N/C=C/C(=O)c2ccc(OC)cc2)c([N+](=O)[O-])c1	72.6*	98.2*	.	5.9	.
COc1ccc(-c2cc3ccc(OCC(C)=O)cc3oc2=O)cc1	18.3	64.0	-4.5	33.8*	3.7
COc1cc(/C=C/C(=O)OCC(=O)N2CCCC2)ccc1OCC#N	-0.4	-4.7	31.2*	0.9	10.1
CCOC(=O)c1c(-c2ccccc2)nc2ccc(C)cn12	47.3*	43.4	.	46.7*	.
O=C(c1cccc(F)c1)N1C[C@H]2[C@@H](c3ccccc31)[C@H](CO)N2C(=O)c1ccc(F)cc1	-5.5	.	-0.7	.	2.5
COC(=O)c1ccc(/C=C2/SC(=S)N(CCC(=O)NCCCN3CCOCC3)C2=O)cc1	-4.0	0.1	1.7	-1.9	-3.0
CC(C)c1c(C(=O)N/N=C/c2ccccc2OCc2c(F)cccc2Cl)nnn1-c1nonc1N	-15.6	-24.7	2.6	-4.2	3.0
CCc1nc2oc3cc(OC)ccc3c(=O)c2c(=O)n1Cc1ccccc1	8.0	10.3	3.0	-2.8	-14.4
CCn1cc(Br)c(C(=O)Nc2cccc(Cl)c2)n1	35.6	48.0	.	.	-36.0
Cc1ccc(S(=O)(=O)N2CCCCC2C)cc1[N+](=O)[O-] (configuration not stated)	-9.0	-3.8	2.4	-0.7	1.6
O[C@@H]1COC(Nc2ccc(N=Nc3ccccc3)cc2)C[C@@H]1O (some centres not stated)	.	.	0.4	46.2*	-1.2
Cc1ccc(OCCCC(=O)N(C)CC(=O)Nc2ccccc2Cl)cc1	-8.1	8.7	3.3	3.0	-13.4
CC(=O)N1CCN(S(=O)(=O)c2cccc(C(=O)NC3CCCC3)c2)CC1	4.1	.	-22.9	-1.5	10.3
Nc1ccc2c(c1)Cc1cc(N)c(Br)cc1-2	.	22.9	15.1	-5.5	-5.0
Cn1c(SCC(=O)c2ccccc2)nnc1-c1ccc(O)cc1	24.2	23.0	.	63.6*	.
CC(Oc1ccccc1)C(=O)Nc1nnc(S(=O)(=O)Nc2ccccc2)s1 (configuration not stated)	-6.5	-2.8	-14.2	-0.6	-13.4*
C=CCNc1nc(-c2ccc(Cl)cc2)cs1	.	134.2*	.	.	.
CCCNC(=O)CCCCn1c(=S)[nH]c2c([nH]c3ccc(OC)cc32)c1=O	.	-5.5	-2.3	-1.8	18.0
O=C(Nc1ccc2c(c1)OCO2)C1CC1	36.2	47.7	3.8	11.5	3.9
COc1ccccc1-n1c(CNC(=O)c2ccco2)n[nH]c1=S	-4.3	-8.6	-9.4	2.0	27.6
O=C(N/N=C/c1ccnc2ccccc12)c1ccccc1O	54.7*	29.0	1.4	7.8	-10.0
CC1CCCN(S(=O)(=O)CCNC(=O)c2ccc3c(c2)OCO3)C1 (configuration not stated)	-8.9	-10.3	-1.4	-3.5	7.3
COc1ccccc1-c1noc(-c2ccco2)n1	20.6	89.9*	.	-2.0	.
Cc1ccc(C)c(C(=O)O/N=C(\N)c2ccc(Br)cc2)c1	43.3*	.	.	26.5	.
COC(=O)c1ccc(COc2cccc3c2CCN(Cc2cccc(C)c2)C3=O)o1	.	-12.8	0.7	4.7	-18.9
O=C(NC1CCCC1)C(c1ccncc1)N(Cc1ccccc1)C(=O)c1ccc(-c2ccccc2)[nH]1 (configuration not stated)	.	11.1	.	.	.
COc1nc(-c2ccccc2)ccc1-c1noc(-c2cccs2)n1	45.8*	30.6	.	.	.
